These results are taken from ChEMBL document CHEMBL4513141, “CO-ADD screening of NIH (USA) - Clinical Collection” (2021).

SMILES strings stand for the structures. Results with a measured potency or affinity are listed apart.

One test relates to Klebsiella pneumoniae. Particulars: Concentration 20 uM; ASSAY_TEST Inhibition of Bacterial Growth; detection method Absorption (OD600); MEDIA CAMHB; plate type 384well; NBS; CORNING #3640; time 18 hr.
Another test relates to Candida albicans. Particulars: 20 µM.
For the next test, the system named is Cryptococcus neoformans. To be noted: Concentration 20 uM; ASSAY_TEST Inhibition of Fungal Growth; detection method Resazurin; Absorption (OD600-OD570); plate type 384well; NBS; CORNING #3640. (In general: Resazurin is reduced to fluorescent resorufin, in cell work by metabolically active cells.)

In the case of `CSc1nc2cc(Cl)c(Oc3cccc(Cl)c3Cl)cc2[nH]1` [TRICLABENDAZOLE], the figures for the Inhibition in the test on Klebsiella pneumoniae, in the test with Candida albicans and in the test on Cryptococcus neoformans were -0.37%, 7.82% and -2.96%, respectively.

As to `O=C(O)COCCN1CCN([C@H](c2ccccc2)c2ccc(Cl)cc2)CC1` [LEVOCETIRIZINE], the Inhibition is 20.22% with Klebsiella pneumoniae, 0.53% in the test on Candida albicans and 0.71% in the test with Cryptococcus neoformans.

On to `CC(=O)[C@@]1(O)CC[C@H]2[C@@H]3C[C@H](C)C4=CC(=O)CC[C@]4(C)[C@H]3CC[C@@]21C`, for which the values for the Inhibition in the test with Klebsiella pneumoniae, with Candida albicans and in the test with Cryptococcus neoformans were 2.71%, 2.87% and -0.94%, respectively.

With `CN1CCN(CC/C=C2/c3ccccc3Sc3ccc(S(=O)(=O)N(C)C)cc32)CC1` [THIOTHIXENE], the Inhibition in the test with Klebsiella pneumoniae was 0.07%; with Candida albicans it was 2.99%; with Cryptococcus neoformans, -5.03%.

On to `CCOC(=O)C1=C(C)NC(C)=C(C(=O)OC)C1c1cccc([N+](=O)[O-])c1` (stereo not drawn) [NITRENDIPINE], for which the Inhibition in the test with Klebsiella pneumoniae is 3.96%; in the test on Candida albicans, 3.79%; with Cryptococcus neoformans it was -6.79%.

For `Cc1cnc(NC(=O)C2=C(O)c3ccccc3S(=O)(=O)N2C)s1` [MELOXICAM], the Inhibition with Klebsiella pneumoniae is 2.2%; with Candida albicans it was 9.71%; with Cryptococcus neoformans, -3.68%.

In the case of `COc1cc(C)nc(-n2nc(C)cc2OC)n1` [EPIRIZOLE], the Inhibition in the test on Klebsiella pneumoniae is 10.39%; with Candida albicans it was -0.63%; in the test with Cryptococcus neoformans it was 1.6%.

Regarding `CC[C@H]1OC(=O)[C@H](C)C(=O)[C@H](C)[C@@H](O[C@@H]2O[C@H](C)C[C@H](N(C)C)[C@H]2O)[C@](C)(OC)C[C@@H](C)C(=O)[C@H](C)[C@@H]2N(CCCCn3cnc(-c4cccnc4)c3)C(=O)O[C@@]21C`, the Inhibition in the test on Klebsiella pneumoniae is 3.48%; in the test on Candida albicans it was 0.39%; with Cryptococcus neoformans, -1.28%.

As for `CC(=O)O[C@H]1C[C@@H]2CC[C@@H]3[C@H](CC[C@@]4(C)[C@H]3C[C@H]([N+]3(C)CCCCC3)[C@@H]4OC(C)=O)[C@@]2(C)C[C@@H]1N1CCCCC1.[Br-]` [VECURONIUM BROMIDE], the Inhibition was -0.14% with Klebsiella pneumoniae, 5.46% with Candida albicans and 2.54% in the test on Cryptococcus neoformans.

As to `C[C@]12CCC(=O)C=C1CC[C@@H]1[C@@H]2[C@@H](O)C[C@@]2(C)[C@H]1CC[C@]2(O)C(=O)COC(=O)CCC(=O)O` [HYDROCORTISONE HEMISUCCINATE ANHYDROUS], the results for the Inhibition with Klebsiella pneumoniae, in the test on Candida albicans and in the test on Cryptococcus neoformans were -3.41%, 4.59% and 6.86%, respectively.

Consider `CN(CCOc1ccc(CC2SC(=O)NC2=O)cc1)c1ccccn1.O=C(O)/C=C\C(=O)O` (stereo not drawn) [ROSIGLITAZONE MALEATE], for which the values for the Inhibition in the test on Klebsiella pneumoniae, in the test with Candida albicans and in the test on Cryptococcus neoformans were 9.63%, 0.75% and -9.6%, respectively.

Turning to `NC(Cc1cc(I)c(Oc2ccc(O)c(I)c2)c(I)c1)C(=O)O` (stereo not drawn) [RATHYRONINE], the values for the Inhibition in the test with Klebsiella pneumoniae, in the test on Candida albicans and with Cryptococcus neoformans were 9.96%, 2.19% and -1.85%, respectively.

`CN(C/C=C/C#CC(C)(C)C)Cc1cccc2ccccc12.Cl` [TERBINAFINE HYDROCHLORIDE]: the values for the Inhibition in the test on Klebsiella pneumoniae, in the test on Candida albicans and in the test on Cryptococcus neoformans were 11.69%, 32.9% and 35.41%, respectively.

As for `CC(=O)OCC(=O)[C@@]1(O)CC[C@H]2[C@@H]3CCC4=CC(=O)C=C[C@]4(C)[C@H]3[C@@H](O)C[C@@]21C` [PREDNISOLONE ACETATE], the Inhibition with Klebsiella pneumoniae is 12.95%; in the test on Candida albicans, 0.73%; in the test on Cryptococcus neoformans, -1.37%.

Take `COc1ccc(CC2c3cc(OC)c(OC)cc3CC[N+]2(C)CCC(=O)OCCCCCOC(=O)CC[N+]2(C)CCc3cc(OC)c(OC)cc3C2Cc2ccc(OC)c(OC)c2)cc1OC.O=S(=O)(O)c1ccccc1` (stereo not drawn): the Inhibition is 4.87% in the test with Klebsiella pneumoniae, 3.58% in the test on Candida albicans and -0.33% with Cryptococcus neoformans.

Consider `CN(C)CC/C=C1/c2ccccc2COc2ccc(CC(=O)O)cc21.Cl` [OLOPATADINE HYDROCHLORIDE], for which the Inhibition in the test on Klebsiella pneumoniae was 3.13%; in the test with Candida albicans, 4.03%; in the test with Cryptococcus neoformans, 4.6%.

Regarding `C[C@@H]1O[C@@H](OC[C@H]2O[C@@H](Oc3c(-c4ccc(O)c(O)c4)oc4cc(O)cc(O)c4c3=O)[C@H](O)[C@@H](O)[C@@H]2O)[C@H](O)[C@H](O)[C@H]1O` [RUTIN], the results for the Inhibition with Klebsiella pneumoniae, in the test with Candida albicans and in the test with Cryptococcus neoformans were 10.13%, 3.37% and -5.7%, respectively.

On to `COc1cc2nc(N3CCN(C(=O)C4COc5ccccc5O4)CC3)nc(N)c2cc1OC` (stereo not drawn) [DOXAZOSIN], for which the Inhibition in the test with Klebsiella pneumoniae is 13.22%; in the test on Candida albicans, 3.14%; in the test on Cryptococcus neoformans it was 2.35%.

Turning to `Nc1ccn([C@@H]2CS[C@H](CO)O2)c(=O)n1` [LAMIVUDINE], the Inhibition in the test on Klebsiella pneumoniae was 20.65%; in the test with Candida albicans, 2.4%; in the test with Cryptococcus neoformans, -7.82%.

With `Cc1[nH]cnc1CN1CCc2c(c3ccccc3n2C)C1=O.Cl` [ALOSETRON HYDROCHLORIDE], the Inhibition with Klebsiella pneumoniae was 15.86%; in the test on Candida albicans it was 2.6%; in the test on Cryptococcus neoformans, -5.48%.

`COc1ccccc1OCC(O)COC(N)=O` (stereo not drawn) [METHOCARBAMOL]: the Inhibition was 10.57% in the test with Klebsiella pneumoniae, 3.99% with Candida albicans and -8.85% with Cryptococcus neoformans.

Turning to `CN(C)CCOC(c1ccc(Cl)cc1)c1ccccn1.O=C(O)/C=C\C(=O)O` (stereo not drawn) [CARBINOXAMINE MALEATE], the Inhibition in the test on Klebsiella pneumoniae amounted to 12.89%; in the test with Candida albicans it was 0.99%; in the test on Cryptococcus neoformans it was 0.28%.

For the molecule `Cc1cccc(CCN2CCC(C(=O)c3ccc(NS(C)(=O)=O)cc3)CC2)n1.Cl.Cl`, the Inhibition in the test with Klebsiella pneumoniae is 0.58%; with Candida albicans it was 2.81%; in the test on Cryptococcus neoformans, -8.23%.

On to `CN1CCN(CCCN2c3ccccc3Sc3ccc(Cl)cc32)CC1.O=C(O)/C=C\C(=O)O.O=C(O)/C=C\C(=O)O` [PROCHLORPERAZINE MALEATE], for which the Inhibition was 14.2% with Klebsiella pneumoniae, 3.08% in the test with Candida albicans and -1.92% in the test on Cryptococcus neoformans.

`CN1CCN(C2=Nc3cc(F)ccc3Cc3ccccc32)CC1` [FLUPERLAPINE]: the results for the Inhibition with Klebsiella pneumoniae, in the test on Candida albicans and in the test with Cryptococcus neoformans were 11.17%, 3.99% and -6.37%, respectively.

`Nc1ncnc2c1ncn2[C@@H]1O[C@H](CO)[C@@H](O)[C@@H]1O` [VIDARABINE]: the Inhibition was 13.1% with Klebsiella pneumoniae, 4.29% with Candida albicans and 1.72% with Cryptococcus neoformans.

The term Inhibition denotes the relative decrease from the control value, in per cent.
